# Where “and” joins values, the source holds several entries; their conditions need not be identical. Identical values can stand only once. The panel holds about 83,000 compounds, 20% with a hit somewhere; the sample as a whole holds those more often.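 Negative percent growth values reflect cell death: -40 means 40% of the cells present at the start died, and -100 means all died.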 A number with no mark means an inactive call. Calls of active or inactive are those of the source. The calls were made as follows: active = growth percent below 10; inactive = the rest.
# System: MDA-MB-468 breast
# Assay: NCI-60 one-dose screen, 48 h (100 = growth as untreated, 0 = no growth, -100 = all killed)
# Conditions: 10 µM unless noted
row,Compound,growth
1,Cc1nc2sc(C(=O)Nc3ccc(Br)cc3)c(N)c2cc1C(O)c1ccccc1 (centres undefined),12.7%
2,CCOC(=O)CNC1=C(Cl)C(=O)N(Cc2ccc(Cl)cc2)C1=O,105%
3,COc1cc2nc(-c3cccc4cccnc34)nc(NC3CCN(Cc4ccccc4)CC3)c2cc1OC,-78.5% (active)
4,CCCCCCCCCCCCCCCC[N+](C)(C)CCN(Cc1ccc(OC)cc1)c1ncccn1,-49.2% (active) and -52.1% (active)
5,CC1=CC(=O)c2cccc(NC3=NCCO3)c21,107%
6,CN(C)c1ccc(-c2ccc3c(c2)c(-c2ccccc2)nc(=O)n3C)cn1,5.69% (active)
7,COc1cc([C@@H]2c3cc4c(cc3[C@H](O)[C@H]3COC(=O)[C@@H]23)OCO4)cc(OC)c1OC,-1.25% (active) and -3.58% (active)
8,COc1ccc(C(=O)c2c(N)nc3n2CCCC3)cc1OC,97.7%
9,O=S(=O)(Nc1ccc(Cl)c(C(F)(F)F)c1)c1ccc(-c2cnc(C3CC3)o2)cc1,-7.54% (active)
10,O=C(CCN1C(=O)/C(=C/c2ccccc2F)SC1=S)N1CCOCC1,24.7%
11,CCC(C)[C@H](NC(=O)Nc1cc(C(F)(F)F)cc(C(F)(F)F)c1)C(=O)N[C@@H](Cc1cn(C)cn1)C(=O)OC (some centres undefined),-74.1% [100 µM] (active)
12,BrCCCOc1ccc(Oc2ccc(OCCCBr)cc2)cc1,97.5%
13,CCOc1ccccc1C(=O)OCC(=O)Nc1cccc(S(=O)(=O)N(C)C)c1,84.7%
14,O=C1C=CC(=O)N1CO,117%
15,CCOc1ccc(-n2nc(C(=O)Nc3cc(OC)c(OC)c(OC)c3)nc2-c2cc(OC)c(OC)c(OC)c2)cc1,82%
16,COc1ncc(-c2ccc3ncnc(Nc4cccc(Cl)c4)c3c2)cc1NS(=O)(=O)C1CC1,-43.9% (active)
17,CCOC(C=O)OCC,102%
18,COc1ccc(NC(=O)c2ccc(C(=O)Nc3ccc(OC)cc3OC)cc2)c(OC)c1,85%
19,S=c1nc[nH]c2nc[nH]c12,6.65% [50 µM] (active)
20,N#C/C(=C\c1ccc2c(c1)OCO2)n1nnc2cc(F)c(F)cc21,6.05% (active)

row,Compound,growth
1,O=C(Nc1cccc(Cl)c1)Oc1c(Br)c(Br)c(Br)c(Br)c1Br,94.1%
2,CC[C@]12C=CCN3CC[C@]4(C(=C(C(=O)OC)C1)Nc1cc5c(cc14)[C@@H]1[C@H](O5)[C@@H](O)[C@@]4(CC)CC(C(=O)OC)=C5Nc6cc(O)ccc6[C@@]56CCN1C46)C32 (some centres undefined),-51% (active)
3,CC[n+]1c(/C=C/c2ccc(N3CCCC3)cc2)cccc1/C=C/c1ccc(N2CCCC2)cc1,-85.8% (active)
4,COC(=O)[C@H](Cc1cn(C)cn1)NC(=O)[C@H](C)NC(=O)Nc1cc(C(F)(F)F)cc(C(F)(F)F)c1,-82.8% [100 µM] (active)
5,O=C1/C(=C/c2ccccn2)CCc2ccccc21,98.4%
6,C[C@]12CCC(=O)C=C1CC[C@H]1[C@@H]3C[C@@H](O)[C@](O)(C(=O)CO)[C@@]3(C)C[C@H](O)[C@@]12F,128%
7,COc1ccc(-c2c(-c3nc4ccc(N5CCOCC5)cc4[nH]3)[nH]c(C)c2C(C)=O)cc1,23.1%
8,CCC(CC)COC(=O)c1ccc(O)c(O)c1,80.6%
9,CN1CCN(c2nc(NCCCNc3ccnc4cc(Cl)ccc34)c3ccccc3n2)CC1,54.6%
10,CC(C)(C)OC(=O)N1CCN(c2ccc(N)cc2)C(=O)C1,111%
11,Cc1cc(Cl)nc(NCc2cc(Nc3ccnc4cc(Cl)ccc34)ccc2F)n1,11.4%
12,NC(=S)N/N=C/C(=O)O,37.7%
13,C/C(=N\Nc1cc(C)c2ccccc2n1)c1ccccn1,-63.2% (active)
14,CC(=O)Oc1cccc(S(=O)(=O)n2cc(C(=O)C(=O)Nc3ccncc3)c3ccccc32)c1,7.5% (active)
15,COc1ccc(/C(=C\c2ccc3c(c2)OCO3)C(=O)Nc2nc3ccc(F)cc3s2)cc1OC,115%
16,C/C=C(\C)C(C(=O)NC1CCCCC1)N(C(=O)C1CCc2cc(F)ccc2O1)c1ccc(Cl)cc1 (centres undefined),97%
17,Nc1nc(=S)ss1,101%
18,O=C(Nc1ccccc1Cl)c1cnc2ccc(C3CCNCC3)cn12,63.3%
19,Cc1ccc(S(=O)(=O)Oc2ccc(NC(=O)c3ccc(Cl)cc3)cc2)cc1,95.2%
